Source: PubChem BioAssay AID1813 (Broad Institute, 2009)
Among all 300,000 compounds or so, about 2,500 (0.83%) were called active. The list comes from a sample in which actives are over-represented; it also holds similar structures and randomly drawn compounds. A number with no mark means an inactive call. Cut-off read from the data, not from the text of the source: active = inhibition above about 60%; inconclusive = no clear call, values can overlap the other calls; inactive = below that.

Assay: MLPCN primary screen, SNCA 5' untranslated region (AID 1813);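 note: H4 neuroglioblastoma cells stably carrying SNCA 5'UTR luciferase fusion; 0% = DMSO wells and 100% = positive control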
Conditions: alpha-synuclein 5'UTR reporter, inhibitor activity; hits give high values; tested at 7.5 µM

Compound | inhibition
c1cc2c(cc1[C@H]1OC[C@H]3[C@@H]1CO[C@@H]3c1ccc3c(c1)OCO3)OCO2 | 72.8% (active)
COc1cccc(-c2nc3ccc(N4CCN(C)CC4)cc3[nH]2)c1 | 68.9% (active)
Cc1nc2ccc(N3CCN(C)CC3)cc2nc1C | -72%
Cc1c(Oc2cc(NN3CCCCC3)c([N+](=O)[O-])cc2[N+](=O)[O-])cccc1[N+](=O)[O-] | 15.3%
COc1ccc2c(c1O)-c1cccc3c1[C@@H](C2)N(C)CC3 | -3.62%
CNP1(NC)=Nc2nn(-c3ccccc3)c(N)c2C(c2ccccc2)=N1 | 9.19%
Cc1ccc(Cn2c(C)c3cnn(CC(=O)N4CCC5(CC4)OCCO5)c(=O)c3c2C)cc1 | 12%
CN1CCN(c2cc(N3CCNCC3)ccc2[N+](=O)[O-])CC1 | 9.3%
O=C(OCCN1CCOCC1)C1(c2ccccc2)CCCC1 | 1.68%
CSc1nc2ccc(C)cc2c(=O)n1-c1cccnc1 | -1.34%
c1cc2c(cc1CCNC1CCCCCC1)OCO2 | 2.86%
Cc1ccc(P(=S)(c2ccc(C)o2)N2CCOCC2)o1 | -9.28%
Cc1cccc(NC(=O)N2CC3CC(C2)c2cccc(=O)n2C3)c1 (stereo not given) | 13.7%
CN(C)c1ccc(/C=C2\CC3C4CC=C5CC(O)CCC5(C)C4CCC3(C)C2=O)cc1 (stereo not given) | 8.56%
CC(C)n1c(=O)c(C=Nc2ccc(Br)cc2)c(O)n(Cc2ccco2)c1=O | -1.22%
CCN(N=Nc1nonc1OC)c1nonc1OC | -2.32%
Cc1cccc2c(CCN)c[nH]c12 | 10.6%
O=C1/C(=C\c2ccc3c(c2)OCO3)N2CCC1CC2 | 17.4%
CCOc1ccc(-c2cc(C)[n+](CCN(CC)CC)c(-c3ccc(OCC)cc3)c2)cc1 | 95.2% (active)
CCCCCCCCCCCCn1ccc(=N)cc1 | 104% (active)
